Activity calls are given as the source filed them. Rule for the calls: active = hit-call score of the fitted dose curve at least 0.9, where 1 is the maximum; inactive = score below 0.9.
read-out: ATP-citrate lyase (ACLY), ACLY (gene 47); experiment: LTEA_HepaRG_ACLY: Life Technologies and Expression Analysis (LTEA) Assay for ATP-citrate lyase (ACLY) using HepaRG (AID 2283466); conditions: mRNA level, 48 h; actives raise or lower the signal
Procedure: LTEA_HepaRG is a cell based, multiplexed-readout assay that uses HepaRG, a human liver cell line, with measurements taken at 48 hours after chemical dosing on a 96-well plate.LTEA_HepaRG_ACLY is one of 102 assay component(s) measured in the LTEA HepaRG cell culture assay. It is a marker of Steatosis.Data from the assay component LTEA_HepaRG_ACLY was analyzed into 1 endpoint. This assay endpoint, LTEA_HepaRG_ACLY, was analyzed with bidirectional fitting relative to DMSO as the negative control and baseline of activity. Using a type of inducible reporter, measures of mRNA induction for gain or loss-of-signal activity can be used to understand regulation of transcription factor activity. To generalize the intended target to other relatable targets, this assay endpoint is annotated to the lyase intended target family, where the subfamily is steatosis.
A total of 1060 chemcials from the ToxCast library were tested in eight-point concentration-response experiments. Cell culture and cytotoxicity assays were conducted at Thermo Fisher Scientific's Custom Services facility (Madison, WI). A single lot of human HepaRG cells (Thermo Fisher Scientific, Frederick, MD) was used for the cell culture experiments. 96-well format collagen type I coated plates of human HepaRG cells were prepared using established methods. Briefly, cryopreserved HepaRG cells were thawed, plated at a density of approximately 100,000 cells/well in HepaRG Thaw, Plate, and General Purpose media (HPRG770, Thermo Fisher Scientific), and incubated for 48 hours. 0.5% DMSO was selected as vehicle control to balance the requisite need of DMSO in HepaRG cultures to maintain differentiation (for example, baseline metabolism, proportions of hepatocytes vs. cholangiocytes), while enabling further hepatic receptor pathway activation (for example, PXR and CAR) in response to chemical exposure. 48 hours after plating, the culture medium was replaced with HepaRG Serum-Free Incudtion Media. Cells were exposed to each test chemical in duplicate and maintained in CO2 incubators for another 48 hours. Chemical plates were thawed to room temperature and 200x concentrations of treatment groups were prepared. 8-point conentration-reponse curves were made with the highest exposure at 100 uM, followed by half-log dilutions, all in 0.5% DMSO. Each test plate contained variouse controls, induction positive controls (1mM phenobarbital), cytotoxicity positive controls ([…] aflatoxin B1), vehicle controls (0.5% DMSO), and total lysis controls (0.5% DMSO). Cell morphology images were taken using an Essen IncuCyte FLR automated microscope, with six 96-well plates imaged in about 24 minutes. Images were captured and exported and JPEG files. Spent culture media was transfered to black-well plates for the LDH assay, and remaining media was sorted at -80 C for later use. Cells were treated with RLT buffer and frozen until shipped for gene expression analysis. Total RNA was isolated from the cell suspension in 75 uL of Buffer RLT (Qiagen, Germantown, MD 20874) by Quintiles/Expression Analysis (Durham, NC) using a custom isolation procedure. Total RNA from each plate well was transferred to a preamplification plate. Fluidigm's 96.96 Dynamic ArrayTM (Fluidigm, Amsterdam, the Netherlands) technology was used for gene expression analyses by quantitative reverse transcription polymerase chain reaction (qRT-PCR, performed by Quintiles/Expression Analysis, Durham, NC)89. Standard TaqManTM Assays (Applied Biosystems/ThermoFisher Scientific, Foster City, CA) were used to assess the expression of 93 genes selected based on their selectivity and sensitivity to important hepatic receptors known to be modulated by environmental chemicals; importance in human hepatocyte functionality; and hepatotoxicity. […]

SMILES | outcome | AC50
CCCCCCCCOC(=O)CCCCCCCCC(=O)OCCCCCCCC | inactive | 
OCCC(F)(F)C(F)(F)C(F)(F)C(F)(F)C(F)(F)C(F)(F)C(F)(F)C(F)(F)F | inactive | 
CCCOC(=O)c1ccc(O)cc1 | inactive | 
CCCCCCCC(=O)O |  | 12.4 µM (active)
Nc1cccc2c(N)cccc12 | inactive | 
CCCCC(CC)COC(=O)CCCCC(=O)OCc1ccccc1 (stereo not given) | inactive | 
Cc1oc(-c2ccccc2)nc1CCOc1ccc(C[C@H](Nc2ccccc2C(=O)c2ccccc2)C(=O)O)cc1 |  | 22.6 µM (active)
N#C[C@@H]1CC(F)(F)CN1C(=O)CNC1CC2CCC(C1)N2c1ncccn1 (stereo not given in full) | inactive | 
c1ccc2cc3c(ccc4ccccc43)cc2c1 | inactive | 
CCCCCCCCCCCCN1CCCC1=O | inactive | 
CCOC(=O)CC(O)(CC(=O)OCC)C(=O)OCC | inactive | 
NC(=O)N1C(=O)C(C(=O)c2cc(Cl)cs2)c2cc(F)c(Cl)cc21 (stereo not given) |  | 21 µM (active)
CC(C)(C)c1ccc(O)c(C(C)(C)C)c1 | inactive | 
CC(=O)CC(C)(C)O | inactive | 
O=[N+]([O-])c1ccc(O)cc1 | inactive | 
CCc1nn(C2CCCCC2)c2cc(C3(C#N)CCC(C(=O)O)CC3)ccc12 (stereo not given) |  | 25.5 µM (active)
ClC1=C(Cl)C(Cl)(Cl)C(Cl)=C1Cl | inactive | 
O=C(O)c1ccccc1C(c1ccc(O)cc1)c1ccc(O)cc1 | inactive | 
CC(C)(C)c1cccc(C(C)(C)C)c1O | inactive | 
C#C[C@]1(O)CC[C@H]2[C@@H]3CCC4=CC(=O)CC[C@@H]4[C@H]3CC[C@@]21C | inactive | 

SMILES | outcome | AC50
CCCCCCCCCCCCc1ccccc1S(=O)(=O)O | inactive | 
CCCCCCCCCCCCCCCS(=O)(=O)Oc1ccccc1 | inactive | 
OC1CCCCC1 | inactive | 
OCCC(F)(F)C(F)(F)C(F)(F)C(F)(F)C(F)(F)C(F)(F)F | inactive | 
CC[C@H](c1ccc(O)cc1)[C@@H](CC)c1ccc(O)cc1 |  | 83.9 µM (active)
CC(=O)NC1(c2cccc(F)c2)CCN(CC[C@@]2(c3ccc(Cl)c(Cl)c3)CN(c3ccccc3)C(=O)CO2)CC1 | inactive | 
CCCCC(CC)COC(=O)CCCCC(=O)OCC(CC)CCCC (stereo not given) | inactive | 
Cc1cc(C)c(O)c(C)c1 | inactive | 
COCC(C)OCC(C)O (stereo not given) | inactive | 
CCC(=C(c1ccc(O)cc1)c1ccc(OCCN(C)C)cc1)c1ccccc1 | inactive | 
Oc1cc2ccccc2c2ccccc12 | inactive | 
O=C(O)Cc1cc(I)c(Oc2cc(I)c(O)c(I)c2)c(I)c1 |  | 56.3 µM (active)
c1ccc2c(c1)Cc1ccccc1-2 | inactive | 
CC[C@H](C)[C@@H](C(=O)O)n1sc2ccccc2c1=O | inactive | 
NC(=O)N(O)[C@@H]1C=C[C@H](Oc2cccc(Oc3ccc(F)cc3)c2)C1 |  | 22.7 µM (active)
Cc1cc(CCN2CCN(c3nsc4ccccc34)CC2)cc2c1NC(=O)CC2(C)C | inactive | 
CC(C)CCCCCCOC(=O)CCCCC(=O)OCCCCCCC(C)C | inactive | 
COc1ccc([N+](=O)[O-])cc1N | inactive | 
O=C(OCCOCCOC(=O)c1ccccc1)c1ccccc1 | inactive | 
CC1=C(/C=C/C(C)=C/C=C/C(C)=C/C(=O)O)C(C)(C)CCC1 | inactive | 

From PubChem BioAssay (EPA / NIEHS)
